The list is not random: actives were taken first. Their share in the collection is about 1.2%.
NPSR antag – blocks cAMP signaling of the human neuropeptide S receptor; Q6W5P4; CHO-NPSR cells, cAMP TR-FRET, antagonist mode; Potency, µM (top dose mostly 38.3 µM), without a hit: at the highest dose activity change, negative = inhibition, usual class: inhibitors; actives 1% (n = 220,000); AID 1461; also: nearly all actives have a fitted effect of over 50% in size
TrxR1 substrate – rat thioredoxin reductase 1 substrate activity; purified TrxR1 substrate turnover, NADPH consumption readout; O89049; actives 0.01% (n = 390,000); Potency, µM (titrated, usually from 114 µM), for inactives: at the top dose activity change, negative = substrate turnover; also: nearly all actives have a fitted effect of over 50% in size
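Rat TrxR1, dispensed at 90 nM, was prereduced with 400 uM NADPH (final) for 5 min at ~22 deg C, then incubated with compound 15 min before 400 uM selenite. A first-read NADPH fluorescence drop versus no-compound background flagged substrates.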
GALK inh – galactokinase (human) inhibition; P51570; Purified GALK, Kinase-Glo residual ATP luminescence; Potency, µM (top dose mostly 57.5 µM), for the others: top-dose activity change, negative = inhibition, hits mostly inhibitors; actives 0.007% (n = 270,000); AID 1868
Target sequence (P51570 whole entry, looked up): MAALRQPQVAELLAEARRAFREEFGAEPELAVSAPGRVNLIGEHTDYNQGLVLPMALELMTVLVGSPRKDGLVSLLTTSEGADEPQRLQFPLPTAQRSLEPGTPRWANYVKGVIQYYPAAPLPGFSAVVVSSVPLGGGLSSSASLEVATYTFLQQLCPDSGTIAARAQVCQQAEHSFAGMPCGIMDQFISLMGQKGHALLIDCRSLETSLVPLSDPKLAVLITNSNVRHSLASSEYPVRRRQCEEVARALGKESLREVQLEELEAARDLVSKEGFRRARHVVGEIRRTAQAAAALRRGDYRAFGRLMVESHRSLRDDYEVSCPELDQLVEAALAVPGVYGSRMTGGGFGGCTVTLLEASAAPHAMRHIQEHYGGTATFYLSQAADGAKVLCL
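The enzyme phosphorylates galactose (100 uM) using ATP (35 uM); inhibition is detected as higher residual ATP, quantified by bioluminescence after 1 h reaction at room temperature, pH 8.0.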
rTrxR1 inhibitor – rat TrxR1 inhibition. AID 588453. recombinant rTrxR1, NADPH fluorescence consumption, selenite substrate. actives 1% (n = 390,000). O89049. Potency, µM (doses to about 114 µM), for the others: at the highest dose activity change, negative = inhibition, hits mostly inhibitors; also: nearly all actives have a fitted effect of over 65% in size
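Rat TrxR1 (90 nM in the dispensed reagent) was pre-reduced with 400 uM NADPH for 5 min at room temperature, then incubated with compound for 15 min. After 400 uM selenite was added, NADPH fluorescence (Ex 340/Em 450 nm) was followed for 8 min.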
Starred values were filed as active, the others as inactive; ? = inconclusive; nt = no result shown; [ ] = dose if it differs, or a comment. Calls follow the shape of the dose curve; as a rule, active = well fitted curve in the direction sought with a large enough effect; inconclusive = small, poorly fitted or top-dose-only effect, or another doubt; inactive = no such curve, though single readings can be large; an effect the other way counts as inactive or inconclusive. % is scaled to controls: 0 for no effect and ±100 for the full control effect; potency is read from the fitted curve at half-maximal effect.

SMILES | NPSR antag | TrxR1 substrate | GALK inh | rTrxR1 inhibitor
O=C(NNc1ccc(C(F)(F)F)cc1[N+](=O)[O-])c1ccc(NS(=O)(=O)c2ccc(F)cc2)cc1 | 10µM* | -10% | 3% | ?
Cc1ccc(NC(=O)/C(C#N)=C/c2cc(C)n(-c3ccc(Br)cc3)c2C)cc1C | nt | 1% | nt | -2%
CCOc1ccc(N2C(=O)CC(N3CCN(c4ccc(Cl)cc4)CC3)C2=O)cc1 (stereo unspecified) | nt | 14%[2.29 µM] | 4% | 40µM*
O=C(Oc1ccc(N(C(=O)c2ccncc2)S(=O)(=O)c2ccc(Cl)cc2)cc1)c1ccncc1 | -8% | 6% | -1% | ?
CNc1ccc(C=O)cc1I | nt | -5% | nt | -6%
Cc1[nH]n(-c2ncc(-c3ccc(Cl)cc3)s2)c(=O)c1C(c1ccc(Cl)cc1)C(C#N)C#N (stereo unspecified) | -26%[46.1 µM] | -8% | -4% | 11µM*
Fc1ccccc1-c1ccc(-c2nc3ccc(Cl)cn3c2Nc2ccc(Cl)cc2)o1 | nt | 3% | nt | 25µM*
CCCN(CCC)C1=N/C(=C\c2ccco2)C(=O)N1c1ccccc1 | ? | -10% | 0% | 25µM*
N#CC1=C(N)C2=CCCC[C@H]2[C@H](c2ccccc2)C1(C#N)C#N | 5% | -1% | -1% | ?
CCOC(=O)COc1ccc(Br)cc1/C=C\c1[nH]c(=O)[nH]c(=O)c1[N+](=O)[O-] | -35% | -9% | -7% | 45µM*
CN(CC(=O)Nc1ccc(F)cc1)C(=O)C1CCN(C(=O)Nc2ccccc2)CC1 | nt | 3% | nt | 9%
CCOc1ccc(C(=O)CCN2CCCCC2)cc1 | 13%[46.1 µM] | 13% | 6% | 0.71µM*
COc1ccc(N2CCN(c3ccc(NC(=O)c4ccc5c(c4)OCO5)cc3C#N)CC2)cc1 | 5µM* | 0%[57.1 µM] | 1% | 14%[57.1 µM]
CCCCn1c(SCC(=O)c2ccc3c(c2)OCCO3)nnc1-c1ccco1 | -15%[46.1 µM] | -4% | 1% | 7.1µM*
Cc1c(S(=O)(=O)c2ccccn2)c(N)n(Cc2ccccc2Cl)c1C | -5% | 8%[57.1 µM] | nt | ?
C[N+](C)(CCCCCI)c1ccc(/C=C/c2nc3ccccc3s2)cc1 | nt | -10% | nt | -26%
C[N+](C)(C)c1ccc(/C=C/c2ccnc3ccccc23)cc1 | nt | -1% | nt | ?
Cc1ccc(Nc2c(-c3ccccn3)nc3ccc(C)cn23)cc1 | 10µM* | -2% | -1% | -15%
O=C1ON=C(c2ccc(Cl)c([N+](=O)[O-])c2)/C1=C/c1cccc([N+](=O)[O-])c1O | nt | 3% | nt | 14%
CCOC(=O)COc1ccc(Br)cc1/C=C/c1[nH]c(=O)[nH]c(=O)c1[N+](=O)[O-] | -22% | 0% | -11% | ?
Cc1ccnc(Sc2ccc([N+](=O)[O-])cc2[N+](=O)[O-])n1 | 17%[46.1 µM] | 6% | -3% | 20µM*
CN1C(=O)CC(Nc2cccc3cccc(N)c23)C1=O (stereo unspecified) | -32% | 1% | -2% | 45µM*
CCOC(=O)N(C)OC(=O)Nc1ccc(Cl)c(Cl)c1 | 20%[46.1 µM] | 7%[57.1 µM] | 6% | 16µM*
CNc1nc(N2CCCN(C)CC2)nc2cc(OC)c(OC)cc12 | nt | 24% | nt | 11%
Cc1nc2scc(-c3ccccc3)c2c(=O)n1N=C1C=CC(=O)C=C1 | 31% | 4%[57.1 µM] | -1% | 3.2µM*
SMILES | NPSR antag | TrxR1 substrate | GALK inh | rTrxR1 inhibitor
COc1ccc(C(NC(=O)/C=C/c2ccco2)c2ccc(OC)c(OC)c2)cc1 (stereo unspecified) | -12%[46.1 µM] | -8% | 0% | 50µM*
O=C([C@@H]1CC=C[C@@H]2CCN(C3CC3)C(=O)[C@@H]21)N1CCOCC1 | nt | 8% | nt | 23%
O=C(O)CCCN1C(=O)/C(=C\c2ccco2)SC1=S | 33% | 7%[57.1 µM] | 9% | 22µM*
C=CCN(C)CCCCCCOc1ccc(C(=O)c2ccc(Br)cc2)c(F)c1 | nt | 6% | nt | -2%
CC(=O)Nc1ccc(NC(=O)c2nc(S(=O)(=O)Cc3ccccc3)ncc2Cl)cc1 | nt | -2% | -1% | 15%
COc1ccc(CCNC(=O)c2ccc3c(c2)CCN3S(=O)(=O)c2ccccc2)cc1 | nt | -1% | nt | 7%
COc1ccc(/C=C(\C)C(=O)NO)cc1 | nt | 3% | nt | 6%
CN1C(=O)CC(c2ccco2)Sc2ccccc21 (stereo unspecified) | 1%[46.1 µM] | -8% | 0% | 56µM*
Cc1cccc(C(=O)N2CCc3cc(CNS(=O)(=O)c4ccc(F)c(Cl)c4)ccc32)c1 | nt | 0%[57.1 µM] | nt | 10%[57.1 µM]
CCCOc1ccc(C(=O)CCN2CCN(C(=O)OCC)CC2)cc1 | 25% | 4%[57.1 µM] | 0% | 8.9µM*
COc1cc2c(NC3CCN(C)CC3)nc(N3CCCN(C)CC3)nc2cc1OCC1CCCNC1 (stereo unspecified) | nt | 58% | nt | 32µM*
O=C(CCl)N(c1ccccc1)c1ccccc1 | ? | 9%[57.1 µM] | -5% | ?
CCCN1C(=O)CC(c2ccco2)Sc2ccccc21 (stereo unspecified) | -7%[46.1 µM] | 9% | 3% | ?
COc1cc(OC)cc(-c2nc3ccccc3c(=O)n2OC(=O)c2ccccc2C)c1 | ? | -5%[57.1 µM] | 0% | 13%
Cn1cnc([N+](=O)[O-])c1Sc1nc(N)nc2c1ncn2Cc1ccccc1 | nt | -8% | nt | 6.3µM*
O=C1CC(c2ccco2)Sc2nc3ccccc3n21 (stereo unspecified) | -1%[46.1 µM] | 3% | 0% | 13µM*
CC(C)(C)c1ccc(OCc2ccc(C(=O)N/N=C/c3ccc(O)c(O)c3)cc2)cc1 | 13µM* | 4%[57.1 µM] | 8% | 35%[57.1 µM]
Brc1cccc[n+]1CCC[n+]1ccccc1Br | nt | -12% | nt | 6.3µM*
NC(=O)N/N=C/c1ccc([N+](=O)[O-])o1 | nt | -15% | nt | 7.1µM*
C/C=C\C=C/C(=O)Nc1cccc(C2=NOC3(C2)C[C@H](C(N)=O)N(C(=O)Cc2ccc([N+](=O)[O-])cc2)C3)c1 (stereo partly specified) | 16% | 8%[57.1 µM] | 2% | 7.9µM*
CC(=O)n1cc(C(C[N+](=O)[O-])SCCN)c2ccccc21 (stereo unspecified) | 10µM* | -4% | nt | ?
Cc1ccc(-c2nc3ccc(Cl)cn3c2Nc2ccccc2)o1 | nt | 6% | nt | ?
O=C(Cn1c(SCc2cccc(F)c2)nc2cccnc21)Nc1ccc(F)c(Cl)c1 | nt | -1% | nt | 16%
Cc1cccnc1NCc1ccc(O)c2ncccc12 | -4%[7.67 µM] | -12% | 4% | ?
O=C(C[N+]12CCCc3cccc(c31)CCC2)c1ccc2ccc3cccc4ccc1c2c34 | nt | 24% | nt | ?
COc1cc(C2C3=C(COC3=O)Oc3cc4c(cc32)OCO4)cc(OC)c1O (stereo unspecified) | nt | -10% | nt | -16%
O=[N+]([O-])c1ccc(O/N=[N+](\[O-])N2CCN(c3ccccc3)CC2)c([N+](=O)[O-])c1 | nt | -7% | nt | 32µM*
